CYP2C19 inh = inhibitors of human CYP2C19; CYP2C19 Supersomes, luciferin-H EGE luminescence, 30 min; inhibition, % at 5 µM; 96,000 tested, 21% active; AID 778;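 active = CYP2C19 inhibition above a set limit at 5 µM in the primary screen, cut at about 50% in these data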
CYP2C9 inhib = blocks human cytochrome P450 2C9; inhibition, % at 5 µM; AID 777; CYP2C9 Supersomes, luciferin-H conversion, luminescence; 96,000 tested, 20% active; P11712;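 active = blocking of liver enzyme CYP2C9 beyond about 50% at 5 µM, limit read from the data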
Target sequence (P11712 whole entry, looked up): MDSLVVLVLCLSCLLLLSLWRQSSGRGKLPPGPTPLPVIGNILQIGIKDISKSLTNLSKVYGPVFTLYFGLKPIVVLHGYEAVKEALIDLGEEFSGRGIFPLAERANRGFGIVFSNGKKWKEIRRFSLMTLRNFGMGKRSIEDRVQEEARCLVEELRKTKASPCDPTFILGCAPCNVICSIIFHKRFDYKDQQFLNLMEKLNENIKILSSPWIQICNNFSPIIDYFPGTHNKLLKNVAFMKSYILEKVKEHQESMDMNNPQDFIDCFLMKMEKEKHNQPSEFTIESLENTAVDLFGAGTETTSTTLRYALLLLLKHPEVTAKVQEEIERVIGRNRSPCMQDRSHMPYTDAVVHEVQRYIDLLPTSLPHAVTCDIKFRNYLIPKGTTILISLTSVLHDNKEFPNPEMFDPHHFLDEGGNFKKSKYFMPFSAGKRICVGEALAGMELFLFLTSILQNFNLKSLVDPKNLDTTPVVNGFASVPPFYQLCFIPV
Measles CPE = protection of cells from measles virus. Measles virus-infected cells, CPE protection, absorbance. protection (pct of control), % at 4 µM. 140,000 tested, 1.5% active; in the data active = protection mostly above about 24%, no sharp cut-off; inactive = mostly below about 26%
CYP2C19 act = activators of human cytochrome P450 2C19; P33261; recombinant CYP2C19, luciferin-H EGE luminescence; stronger effect = higher value; 0 = fully inhibited enzyme, 1 = untreated enzyme; activation factor at 5 µM; 96,000 tested, under 10 active;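 active = activation factor of at least 2 at 5 µM in the primary screen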
CYP2C9 act = activators of human CYP2C9 | P11712 | recombinant CYP2C9, luciferin-H conversion, luminescence; stronger effect = higher value; factor 1 = untreated enzyme, 0 = blocked | activation factor at 5 µM | 96,000 tested, 1.4% active | AID 1024;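 active = activation factor of 2 or more for CYP2C9 at a 5 µM dose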
Hits are given with their value; - = inactive; . = no result shown. Hits are enriched below; roughly 22% of the tested compounds scored in any of these assays.

SMILES | CYP2C19 inh | CYP2C9 inhib | Measles CPE | CYP2C19 act | CYP2C9 act
CSCCC(NS(=O)(=O)c1ccc(Cl)cc1)C(=O)OCC(=O)N1CCOCC1 (stereo unspecified) | . | . | - | . | .
CCOC(=O)CC(=O)CSc1nc(N)c(C#N)c(-c2ccc(Cl)cc2)c1C#N | 83.8 | 61.8 | - | - | -
FC(F)(F)c1ccc(CN2CCCCCC2)cc1 | 53 | - | - | - | -
COC(=O)c1ccc(NC(=O)Nc2ccc(F)cc2)cc1 | - | 60 | - | - | -
COc1cccc(-c2nnc(SCc3ccc(C#N)cc3)n2Cc2ccco2)c1 | 90.8 | 94.8 | - | - | -
Cc1ccc(NCc2ccccc2OCc2ccccc2F)cc1 | 57 | - | - | - | -
COc1ccc(-n2c(SCc3ccc(C#N)cc3)nnc2-c2ccccn2)cc1 | - | - | - | - | -
CCCC(C)NS(=O)(=O)c1ccc(OC)c(C)c1 (stereo unspecified) | 81.2 | - | - | - | -
O=S(=O)(NCCc1csc(-c2cccnc2)n1)c1cccs1 | 93.5 | 65.6 | - | - | -
OC1CCN(c2c3c(nc4cc(-c5cccc(F)c5)nn24)CCCC3)CC1 | - | - | - | - | -
Nc1c(S(=O)(=O)c2ccccc2)c2nc3ccccc3nc2n1/N=C/c1cccc(O)c1 | - | - | - | - | -
CC1C(=NO)C(C)C(c2ccccc2)NC1c1ccccc1 (stereo unspecified) | 98 | - | - | - | -
COc1ccc(NC(=O)Cn2nnc(-c3ccccc3N)n2)cc1OC | - | - | - | - | -
CCOc1cccc(OCCOCCN2CCCC2)c1 | - | - | - | - | -
Cc1cnc(C(=O)OCC(=O)NC2CCCCC2)cn1 | - | - | - | - | -
COCCNC(=O)c1cnn2c1NC(c1ccco1)CC2C(F)(F)F (stereo unspecified) | . | . | - | . | .
CCCCNC(=O)COc1ccccc1C(=O)c1cc(C#N)c(=O)n(CCOC)c1 | . | . | 42 | . | .
COc1ccccc1N1CCN(C(=O)c2c(-c3ccccc3)noc2C)CC1 | 55.1 | - | - | - | -
COc1ccc(CNS(=O)(=O)c2cccc(S(=O)(=O)N3CCOCC3)c2)cc1 | 57.9 | - | - | - | -
Cc1ccc(-c2ccc(SCC(=O)c3ccccc3)nn2)cc1 | . | . | - | . | .
C=CCc1cc(OC)ccc1OCCOCCC(C(=O)OCC)C(=O)OCC | . | . | 21 | . | .
O=C(NCCO)c1ccccc1O | - | - | 26 | - | -
CC1=C(C#N)C(NC(=O)c2ccc(C)cc2)(C(F)(F)F)C(=O)N1 (stereo unspecified) | 92 | - | - | - | -
CN(C)CCNC(=O)Cn1nc(-c2ccc(Cl)cc2)ccc1=O | - | - | - | - | -
Cc1nc(NC(=O)CSc2nc3cccnc3n2Cc2ccccc2)sc1C | 63.2 | 58.7 | - | - | -
SMILES | CYP2C19 inh | CYP2C9 inhib | Measles CPE | CYP2C19 act | CYP2C9 act
COc1ccc(CSc2nnc(Cc3sc(-c4ccccc4)nc3-c3ccccc3)o2)cc1 | - | 67.3 | - | - | -
Cc1cccc(CSCCNC(=O)c2ccc(N(C)S(=O)(=O)c3ccccc3)cc2)c1 | 60.9 | 88.8 | - | - | -
CC1=C(C(=O)Nc2ccccc2)C(c2ccc(C)o2)n2c(s/c(=C\c3ccco3)c2=O)=N1 (stereo unspecified) | 69 | 85 | - | - | -
COc1cccc(-c2noc(-c3cccnc3)n2)c1 | - | - | - | - | -
CC(=O)Nc1ccc(S(=O)(=O)N2CCSC2c2ccc(C)cc2)cc1 (stereo unspecified) | - | 55.2 | - | - | -
COc1cccc(OCCOCCN(C)CCO)c1 | - | - | - | - | -
CCCCN1c2ccccc2N(CCCO)c2cc(C)nnc21 | - | 65 | - | - | -
COc1ccc(N(CC(=O)Nc2ccc3c(c2)OCCO3)S(=O)(=O)c2c(C)nn(C)c2C)cc1 | 55 | 74 | - | - | -
CCCn1c(SCC(=O)NC2CCCCC2)nnc1-c1ccncc1 | 65 | - | - | - | -
C=CCOC(=O)c1[nH]c2c(c1C)C(=O)CC(c1cc(OC)c(OC)c(OC)c1)C2 (stereo unspecified) | 61 | 87 | - | - | -
COc1ccc(OC)c2[nH]c(=O)c(CCNS(=O)(=O)c3ccc(C)cc3)cc12 | - | 68 | - | - | -
O=C(CCOc1ccccc1)Nc1ccccc1 | 62 | - | - | - | -
Cc1cc(=O)oc2cc(OCC(=O)Nc3nnc(C(C)C)s3)ccc12 | - | - | - | - | -
CC(=O)Nc1ccc(NC(=O)CC2Nc3cccc4cccc(c34)NC2=O)cc1 (stereo unspecified) | - | 62.6 | - | - | -
Cc1cc(C(=O)Nc2ccon2)cs1 | - | - | - | - | -
COC(=O)c1ccc(N2CCN(S(=O)(=O)c3c(C)cc(C)cc3C)CC2)c([N+](=O)[O-])c1 | - | - | - | - | -
Clc1ccc(OCc2nc(-c3ccncc3)no2)c(Br)c1 | 94 | 95 | - | - | -
Cc1cnc(NC(=O)c2ccc(-c3nc4ccccc4s3)o2)s1 | 75 | 56 | - | - | -
C=CCOc1c(Br)cc(CNc2ccc(NC(=O)C(C)C)c(OC)c2)cc1OCC | . | . | - | . | .
CC(C)(C)OC(=O)NNC(=O)c1ccc(Cl)cc1 | - | - | - | - | -
NCCCCCc1nnc(SCc2ccccc2Cl)o1 | 72.0 | - | - | - | -
CCCC(C(=O)Nc1nccs1)c1ccccc1 (stereo unspecified) | 54 | - | - | - | -
O=C(N1CCCCC1)C1(c2ccccc2)CCOCC1 | - | - | - | - | -
CCOC(=O)c1c(-c2ccccc2)nc2ccc(C)cn12 | - | - | - | - | -
CSc1ccccc1C(=O)Nc1nccs1 | - | - | - | - | -
SMILES | CYP2C19 inh | CYP2C9 inhib | Measles CPE | CYP2C19 act | CYP2C9 act
CCOCCCNS(=O)(=O)c1ccc(NC(=O)N2c3ccccc3Sc3ccccc32)cc1 | - | 92.2 | - | - | -
O=C(NCCCc1ccccc1)c1ccc(Br)o1 | 96 | 51 | - | - | -
COc1cc(C)c(S(=O)(=O)N2CCN(C)CC2)cc1C | 62 | - | - | - | -
CCC(=O)c1ccc(OCC(=O)Nc2nn3cnnc3s2)cc1 | - | 84 | - | - | -
O=C(N/N=C/c1cn(-c2ccccc2)nc1-c1ccc(F)cc1)c1ccc2c(c1)OCO2 | - | 64 | - | - | -
COc1ccc2cc(C)c3nnc(SCC(=O)Nc4nc(-c5ccc(F)cc5)cs4)n3c2c1 | . | . | - | . | .
O=C(NCc1ccc(F)cc1)C1CC(=O)N(CCc2ccccc2)C1 (stereo unspecified) | - | - | - | - | -
CCOc1ccc(NC(=O)CSc2nnc(-c3ccoc3C)n2CC2CCCO2)cc1 (stereo unspecified) | . | . | - | . | .
COC(=O)c1ccccc1NC(=O)C1CC(=O)N(c2ccccc2)C1 (stereo unspecified) | - | - | - | - | -
CCOc1ccccc1CNC(=O)C1CCN(C(=O)c2sccc2-n2cccc2)CC1 | 84 | - | - | - | -

Assay outcomes: PubChem, several laboratories
